Out of some 190,000 compounds screened, about 930 (0.49%) were called active.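 The calls were made as follows: active = z-score of insulin promoter reporter brightness in nuclei below -3 at 5 µM, with at least 500 cells counted; inconclusive = wells with under 500 cells, flagged as toxic or sparse; inactive = the rest.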 Some of the results follow. Results with a measured potency or affinity are listed apart.
assay: decrease of insulin promoter-GFP reporter – imaging, high-content screening, mouse beta cells (AID 1628); conditions: MIN6 insulin promoter GFP reporter, at 5 µM, hits give low values

Row | Structure (SMILES) | z-score
1 | Cc1cc(/C=N/n2cnnc2)c(C)n1-c1cccc(C(=O)O)c1 | 4.18 (inactive)
2 | Cc1ccc(S(=O)(=O)/N=c2\ccc(Cl)cn2C(F)F)cc1 | 2.64 (inactive)
3 | Nc1c(C(=O)NC2CCCC2)sc2nc(-c3cccs3)ccc12 | 3.89 (inactive)
4 | COC(=O)c1sccc1NC(=O)c1cc(OC)c(OC)c(OC)c1 | 3.71 (inactive)
5 | NC(=S)n1[nH]c(-c2ccc([N+](=O)[O-])cc2)c(N=Nc2ccc(Cl)cc2)c1=O | -5.03 (active)
6 | CCN(CC)c1ccc(/C=N/Nc2nc(C)cc(C)n2)cc1 | -3.23 (active)
7 | CCOc1ccc(-n2c(SCC(=O)NC(C)CC)nc3n[nH]c(C)c3c2=N)cc1 (stereo unspecified) | 3 (inactive)
8 | CC(C)(C)NC(=O)c1nn(Cc2ccccc2)c(=O)c2ccccc12 | 1.76 (inactive)
9 | CCOc1ccc2nc(NCCCNS(=O)(=O)c3ccc(C)cc3)c(C#N)cc2c1 | 1.84 (inactive)
10 | CSc1nc2ccc(S(N)(=O)=O)cc2s1 | -4.36 (active)
11 | CCOc1ccc(NS(=O)(=O)c2ccc(NS(=O)(=O)c3ccccc3)cc2)cc1 | 7.53 (inactive)
12 | Cc1cccc(N2CCN(C(c3ccccc3)c3nnnn3CC3CCCO3)CC2)c1C (stereo unspecified) | -3.05 (active)
13 | CN1C=CC2=C(C#N)C(N)C(C#N)(C#N)C(c3ccccc3)C2C1 (stereo unspecified) | 10.1 (inactive)
14 | CC1CCCc2sc3nc(NCc4ccco4)n4ncnc4c3c21 (stereo unspecified) | -3.54 (active)
15 | COc1cc(N2CCCC2)c(OC)cc1/C=C(/C#N)c1cccc(F)c1 | 3.95 (inactive)
16 | O=C(O)c1cc([N+](=O)[O-])c(NCCC2=CCCCC2)c([N+](=O)[O-])c1 | 0.74 (inactive)
17 | COC(=O)c1c(NC(=O)CC2Nc3cc(C)c(C)cc3NC2=O)sc(C)c1C (stereo unspecified) | 6.44 (inactive)
18 | CC(C)Cn1cnc2c1c(=O)n(C)c(=O)n2C | -0.43 (inactive)
19 | Cc1nc2ccccn2c1-c1csc(NCc2ccco2)n1 | -9.7 (active)
20 | CN(C)C(=O)C12CCC(C)(c3nc4ccccc4nc31)C2(C)C (stereo unspecified) | 3.42 (inactive)
21 | CCCNC(=O)N1CCC(C(=O)c2ccc(Cl)cc2)CC1 | 3.79 (inactive)
22 | Cc1ccc(-c2cc(N)n(-c3ccccc3)n2)cc1 | 5.28 (inactive)
23 | CCOC(=O)N1CCC(N2CCN(S(=O)(=O)c3ccc4ccccc4c3)CC2)CC1 | -4.2 (active)
24 | COCCNC(=O)c1onc(CSc2cccc(C)c2)c1C(=O)O | 3.82 (inactive)

Row | Structure (SMILES) | z-score
25 | O=c1ccc(NS(=O)(=O)c2ccccc2)cn1Cc1ccc(Cl)c(Cl)c1 | 4.35 (inactive)
26 | CCc1nnc(NC(=O)CSc2ccc(-c3cccs3)nn2)s1 | 1.38 (inactive)
27 | O=Cc1sc(Nc2ccccc2)nc1Cl | 3.66 (inactive)
28 | Cn1c(SCC(=O)NNC(=O)Cc2ccccc2)nnc1-c1ccc(Cl)cc1 | -3.49 (active)
29 | COc1ccc(Cl)cc1NC(=O)C1(c2cccs2)CCOCC1 | 3.78 (inactive)
30 | Cc1sc2nc(C3CC3)nc(NCCNS(=O)(=O)c3ccccc3)c2c1C | -0.22 (inactive)
31 | Cc1nc2ccc(NC(=O)c3cc(S(=O)(=O)N4CCOCC4)ccc3C)cc2s1 | -3 (active)
32 | CCOC(=O)c1cnc(-n2nc(C)cc2C)nc1NCc1ccccc1 | -3.75 (active)
33 | O=C(O)c1cc(-c2ccc(/C=C3/SC(=S)N(Cc4ccccc4)C3=O)o2)ccc1Cl | 4.28 (inactive)
34 | COCCn1cc(C(=O)NCc2ccco2)c2c3ccccc3n(C)c2c1=O | 2.09 (inactive)
35 | CN(C)c1ccc(/C=C2\CCC/C(=C\c3ccccc3)C2=O)cc1 | 3.4 (inactive)
36 | COc1ccc(-c2csc(N(CCCN(C)C)C(=O)c3cccs3)n2)cc1 | -4.21 (active)
37 | CN(C)c1ccc(/C=C2\SC(=O)N(CCc3nnc(N)s3)C2=O)cc1 | 3.27 (inactive)
38 | COc1cc(C)nc(N2CCCC(C(=O)Nc3cccc(Cl)c3C)C2)n1 (stereo unspecified) | 3.87 (inactive)
39 | CSc1nc(-c2ccco2)nn1C(=O)c1ccco1 | -6.58 (active)
40 | N=c1c2c(n(Cc3ccc([N+](=O)[O-])cc3)c3c1CCC3)CCCC2 | -3.48 (active)
41 | CC1CCN(S(=O)(=O)c2ccc3c(c2)c(=O)c(C(=O)N2CCCCC2)cn3C)CC1 | 4.9 (inactive)
42 | O=C(Nc1ccc(F)cc1)NC1CCN(Cc2ccccc2)CC1 | -3.27 (active)
43 | CN(C)S(=O)(=O)c1cc(C(=O)NCC2CCCO2)c(Cl)cc1Cl (stereo unspecified) | -4.71 (active)
44 | CCN(CC)S(=O)(=O)c1cccc(-c2nnc(SCCCC(=O)c3ccc(F)cc3)o2)c1 | -4.17 (active)
45 | Cn1c(CNc2nc3ccccc3n2C)nc2ccccc21 | 1.15 (inactive)
46 | CN(C)C(=S)N=Nc1[nH]c2ccccc2c1O | -5.59 (active)
47 | CCCCCCc1cc2cc(C(=O)Nc3ccc(OC)cc3)c(=O)oc2cc1O | -4.12 (active)
48 | NCC12CC3CC(C1)CC(CN)(C3)C2 | 3.09 (inactive)

Row | Structure (SMILES) | z-score
49 | CCc1ccc2[nH]c(=O)c(CN(Cc3ccc4c(c3)OCO4)Cc3nnnn3C3CCCC3)cc2c1 | -5.41 (active)
50 | CN(c1ccccc1)c1ccc(/C=c2\s/c(=C(/C#N)C(=O)C(C)(C)C)n(Cc3ccco3)c2=O)cc1 | 12.8 (inactive)
51 | CN(C)C(=O)C1C2NC(=S)N(c3cccc(Cl)c3)C1(C)Oc1ccc(Cl)cc12 (stereo unspecified) | 3.51 (inactive)
52 | CCOC(=O)C1CCN(S(=O)(=O)c2ccc3c(c2)CCCN3C(C)=O)CC1 | -4.86 (active)
53 | CN(CCCNC(=O)CN1C(=O)CC(C)(C)S(=O)(=O)c2ccccc21)C1CCCCC1 | 3.03 (inactive)
54 | Cn1c(C(=O)N2CCC(C(=O)N3CCN(Cc4ccc5c(c4)OCO5)CC3)CC2)cc2sccc21 | 4.67 (inactive)
55 | O=C(O)c1cc(-c2ccncc2)nc2ccc(F)cc12 | 3 (inactive)
56 | O=C(NC1C=CS(=O)(=O)C1)c1sc2ccccc2c1Cl (stereo unspecified) | 3.86 (inactive)
57 | COc1cccc(CN2CCN(C3CCN(c4cccc(C)c4C)CC3)CC2CCO)c1 (stereo unspecified) | -8.37 (active)
58 | O=Nc1c(O)n(Cc2ccc(Cl)cc2)c2ccccc12 | 3.05 (inactive)
59 | COc1cc2nc(/C=C/c3ccc(N(C)C)cc3)sc2cc1SC | 15.9 (inactive)
60 | Oc1ccc(/C=N/Nc2nc(-c3ccccc3F)nc3ccccc23)c(O)c1 | 3.69 (inactive)
61 | N#C/C(=C\c1ccc(N2CCOCC2)o1)c1nc2ccccc2[nH]1 | 8.22 (inactive)
62 | COc1cc(N2CCCC2)c(OC)cc1/C=C1/NC(=S)NC1=O | 17.8 (inactive)
63 | CCCOc1ccc(-c2nn(-c3ccccc3)cc2/C=C2\SC(=S)N(C3CCS(=O)(=O)C3)C2=O)cc1 (stereo unspecified) | 4.83 (inactive)
64 | COc1ccccc1Nc1nc(Cl)c(C=O)s1 | 3.19 (inactive)
65 | CCC(=O)Nc1ccc(C(=O)OCC(=O)c2ccc(C)c([N+](=O)[O-])c2)cc1 | 3.37 (inactive)
66 | CN(C)C=Nc1ccc2nn(-c3ccccc3)nc2c1 | 3.14 (inactive)
67 | COc1ccc(N=c2oc3cc(O)ccc3cc2C(=O)Nc2ccccn2)cc1OC | -3.17 (active)
68 | CCCC1C2CN(C(C)C)CC=C2C(C#N)=C(N)C1(C#N)C#N (stereo unspecified) | 16.1 (inactive)
69 | O=C(CCl)N(c1ccccc1)C1CCCCC1 | -5.83 (active)
70 | COc1ccc2c(C)cc(SCC(=O)N(C)C3CCS(=O)(=O)C3)nc2c1 (stereo unspecified) | 4.13 (inactive)
71 | O=C(NNS(=O)(=O)c1ccc(F)cc1F)c1csc(-c2cccnc2)n1 | -3.45 (active)
72 | CCCn1nc2cc(C(=O)NCc3ccccc3)ccc2c1OCC | 4.73 (inactive)

Row | Structure (SMILES) | z-score
73 | Cc1ccc(OCCn2nc3ccccc3n2)c(C)c1 | -6.61 (active)
74 | COc1cc(OC)cc(C(=O)Nc2cccc(C(C)=O)c2)c1 | 3.53 (inactive)
75 | Cc1cc2oc(=O)cc(CN3CCN(S(=O)(=O)c4ccc5c(c4)OCCO5)CC3)c2cc1C | -4.33 (active)
76 | O=C(/C=C/c1ccco1)NC(=S)Nc1ccccc1N1CCCC1 | 3.08 (inactive)
77 | COc1ccc2c(OC)c3ccoc3nc2c1OC | -0.53 (inactive)
78 | COCCN1C(=O)/C(=C/c2ccc(N3CCCC3)cc2)SC1=S | 16.8 (inactive)
79 | COc1cc(/C=N/NC(=S)Nc2cccc(Cl)c2C)ccc1OCC(=O)N1CC(C)OC(C)C1 (stereo unspecified) | -3.25 (active)
80 | O=C(NN=C1CCN(Cc2ccccc2)CC1)c1cc(Br)ccc1O | 1.47 (inactive)
81 | CCOC(=O)Cn1c(=O)c(-c2cc(Br)ccc2N)nc2ccccc21 | 6.82 (inactive)
82 | CC(=O)Nc1ccc(Nc2c3ccccc3nc3ccccc23)cc1 | -3.01 (active)
83 | NCCCC[C@@H]1NC(=O)[C@H](CCC(=O)O)NC(=O)c2cc([N+](=O)[O-])cc(I)c2NCC[C@@H](C(N)=O)NC1=O | -4.01 (active)
84 | CC1=Nc2ccccc2/C1=C/c1sc(=S)n(-c2cccc(C(=O)O)c2)c1O | 3.2 (inactive)
85 | c1ccc(-c2ccc(-c3nccc4ccccc34)[nH]2)cc1 | 4.38 (inactive)
86 | CCN(CC)c1ccc(NC(=O)C2CC3CCC2C3)cc1 (stereo unspecified) | -2.14 (inactive)
87 | COc1cccc(-n2nnc3c(=O)n(CC(=O)OCc4ccccc4)cnc32)c1 | 1.01 (inactive)
88 | CC(=O)c1ccc2cccc3c2c1N=CN3C | 3.38 (inactive)
89 | Cn1c(-c2ccc3c(c2)OCO3)cc(=O)c2ccccc21 | -0.67 (inactive)
90 | COc1ccccc1CNC(=O)COC(=O)c1ccc(S(=O)(=O)N2CCCC2)cc1 | -5.2 (active)
91 | CCNc1nc(N2CCCC2)nc(N2CCCC2)n1 | -3.04 (active)
92 | Cc1oc(C)c2c(=O)ccc3c(c12)OC(N)=C(C#N)C3c1ccccc1Cl (stereo unspecified) | 6.29 (inactive)
93 | CCN1/C(=C/c2cc[n+](CCCS(=O)(=O)[O-])c3ccccc23)Sc2ccccc21 | 6.08 (inactive)
94 | CCC(C(=O)OCC(=O)Nc1cccc(S(=O)(=O)NC2=NCCCCC2)c1)c1ccccc1 (stereo unspecified) | 3.98 (inactive)
95 | CNC(=S)Nc1ccc([N+](=O)[O-])cc1 | 4.22 (inactive)
96 | O=[N+]([O-])c1ccc(Cc2nnc(-c3ccccc3Cl)o2)cc1 | 2.55 (inactive)
